Experimental findings from PubChem BioAssay (NCI) are described below.

Common to all, as to test: NCI-60 one-dose screen, 48 h (100 = growth as untreated, 0 = no growth, -100 = all killed)
One test has as its system RPMI-8226 leukemia. To be noted: 10 µM unless noted.
The next test relates to OVCAR-8 ovarian. The following applies: 10 µM unless noted.
For the next test, the system named is OVCAR-5 ovarian. To be noted: 10 µM unless noted.
Another test deals with SK-OV-3 ovarian. The following applies: 10 µM unless noted.
The next test concerns IGROV1 ovarian. To be noted: 10 µM unless noted.
Another test concerns OVCAR-3 ovarian. The following applies: 10 µM unless noted.
Another test has as its system HS 578T breast. The following applies: 10 µM unless noted.
A further test relates to NCI/ADR-RES ovarian. To be noted: 10 µM unless noted.
For another test, the system named is T-47D breast. To be noted: 10 µM unless noted.
For the next test, the system named is BT-549 breast. To be noted: 10 µM unless noted.
The test system of another test is MDA-MB-435 melanoma. The following applies: 10 µM unless noted.
For a further test, the system named is SW-620 colon. To be noted: 10 µM unless noted.
The next test has as its system MCF7 breast. The following applies: 10 µM.
Another test has as its system HCT-116 colon. The following applies: 10 µM unless noted.
Another test deals with HCC-2998 colon. To be noted: 10 µM unless noted.
In a further test the test system is KM12 colon. To be noted: 10 µM unless noted.
The test system of a further test is OVCAR-4 ovarian. The following applies: 10 µM unless noted.

Each structure is given as a SMILES string. Compounds without any hit were thinned out: in the full panel of roughly 83,000, 20% have a hit.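 Negative percent growth values reflect cell death: -40 means 40% of the cells present at the start died, and -100 means all died.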 Unmarked numbers belong to inactive results. Active and inactive are the calls of the source. The calls were made as follows: active = growth percent below 10; inactive = the rest.

On to `CCn1c(SCC(=O)Nc2cc(C(F)(F)F)ccc2Cl)nc2ccccc2c1=O`, for which the growth in the test on RPMI-8226 leukemia is 14.2%; in the test on OVCAR-8 ovarian, 60.9%; in the test on OVCAR-5 ovarian, 78.3%; in the test on SK-OV-3 ovarian, 76.5%; in the test on IGROV1 ovarian, 34.2%; with OVCAR-3 ovarian, 52.4%. In addition, the growth in the test on HS 578T breast is 43.8%; with NCI/ADR-RES ovarian, 47.3%; in the test with T-47D breast, 50.6%; in the test on BT-549 breast it was 64.3%; in the test on MDA-MB-435 melanoma it was 18.1%; with SW-620 colon it was 49.1%. The growth in the test with MCF7 breast is 28.9%; with HCT-116 colon, 32.2%; in the test with HCC-2998 colon, 11.7%; in the test with KM12 colon, 10.3%.
Regarding `CCN1CCN(c2cc(C)c3cc(NC(=O)c4ccc(OC)c(OC)c4)ccc3n2)CC1`, the growth with RPMI-8226 leukemia was 16.7%; in the test on OVCAR-8 ovarian it was 58.9%; in the test with OVCAR-5 ovarian, 88.7%; in the test on SK-OV-3 ovarian, 39.8%; in the test with IGROV1 ovarian it was 36.6%; in the test with OVCAR-3 ovarian, 12.5%. The growth with HS 578T breast was 32.6%; in the test with NCI/ADR-RES ovarian it was 28.1%; with T-47D breast it was 58.4%; in the test on BT-549 breast, 42.3%; with MDA-MB-435 melanoma it was -42% (active); in the test on SW-620 colon, 16.7%. Also, the growth in the test on MCF7 breast was 17.9%; in the test with HCT-116 colon, 26.3%; in the test with HCC-2998 colon, 81.9%; in the test on KM12 colon it was 26.2%.
For `Clc1ccc(COc2ccc(Nc3ncnc4onc(-c5ccccc5)c34)cc2)cc1`, the growth in the test on RPMI-8226 leukemia was 74.8%; in the test on OVCAR-8 ovarian it was 92.2%; in the test on OVCAR-5 ovarian, 92.8%; in the test on OVCAR-4 ovarian, 7.69% (active); with IGROV1 ovarian, 83.4%; in the test on OVCAR-3 ovarian it was 92.8%. The growth is 82.1% in the test with HS 578T breast; 77% in the test on T-47D breast; 89.1% in the test on BT-549 breast; 73.1% in the test on MDA-MB-435 melanoma; 68.1% in the test on SW-620 colon; 75.9% in the test on MCF7 breast. For the same compound, the growth in the test with HCT-116 colon is 72.1%; with HCC-2998 colon it was 106%; in the test with KM12 colon, 88.9%.
In the case of `Cc1sc2ncn(CC(=O)Nc3ccc(S(N)(=O)=O)cc3)c(=O)c2c1C`, the growth is 106% with RPMI-8226 leukemia; 96.5% with OVCAR-8 ovarian; 99.2% in the test on OVCAR-5 ovarian; 108% with OVCAR-4 ovarian; 108% in the test on OVCAR-3 ovarian; 95.8% in the test on HS 578T breast. Besides, the growth was 105% in the test with NCI/ADR-RES ovarian; 96.5% in the test with T-47D breast; 97.7% in the test with BT-549 breast; 105% in the test on MDA-MB-435 melanoma; 100% in the test on SW-620 colon; 101% in the test with MCF7 breast. The values for the growth in the test with HCT-116 colon, with HCC-2998 colon and in the test with KM12 colon were 106%, 113% and 102%, respectively.
`O=C1/C(=C/c2ccc(O)cc2)COc2ccc(O)cc21`: the growth is 8.89% (active) with RPMI-8226 leukemia; 108% in the test with OVCAR-8 ovarian; 104% in the test with OVCAR-5 ovarian; 102% in the test on OVCAR-4 ovarian; 97.3% with IGROV1 ovarian; 98.5% in the test with HS 578T breast. Besides, the growth was 98.7% with NCI/ADR-RES ovarian; 103% in the test with T-47D breast; 106% in the test with BT-549 breast; 94.8% in the test on MDA-MB-435 melanoma; 87.2% in the test on SW-620 colon; 51.6% with MCF7 breast. For the same compound, the growth in the test on HCT-116 colon is 86.1%; with HCC-2998 colon, 108%; in the test with KM12 colon, 64.7%.
For `CCOc1cccc(/C=N\Nc2nc(=O)cc(C(=O)OC)s2)c1O`, the growth was 57.6% in the test on RPMI-8226 leukemia; 66.9% in the test with OVCAR-8 ovarian; 92.9% in the test on OVCAR-5 ovarian; 95.6% in the test on SK-OV-3 ovarian; 61.8% with IGROV1 ovarian; 29.7% in the test on OVCAR-3 ovarian. Also, the growth in the test with HS 578T breast is 90.4%; in the test on NCI/ADR-RES ovarian it was 32.3%; in the test with T-47D breast, 37.8%; with BT-549 breast, 85.4%; in the test on MDA-MB-435 melanoma it was 91.6%; in the test on SW-620 colon it was 79.3%. Also, the growth in the test with MCF7 breast was 8.66% (active); with HCT-116 colon, 22%; in the test on HCC-2998 colon, 78%; with KM12 colon, 75.3%.
As for `Oc1c(C(Nc2ccccn2)c2cccc(Oc3ccccc3)c2)ccc2cccnc12` (stereo not drawn), the growth was -50.6% (active) with RPMI-8226 leukemia; -85.2% (active) in the test on OVCAR-8 ovarian; -84.1% (active) in the test on OVCAR-5 ovarian; -96.7% (active) in the test with OVCAR-4 ovarian; -91.7% (active) in the test on IGROV1 ovarian; -47.6% (active) in the test on HS 578T breast. Also, the growth was -81.1% (active) in the test with NCI/ADR-RES ovarian; -71% (active) in the test on T-47D breast; -74.5% (active) in the test with BT-549 breast; -90.1% (active) in the test on MDA-MB-435 melanoma; -88% (active) with SW-620 colon; -83% (active) in the test with MCF7 breast. For the same compound, the growth with HCT-116 colon was -85.3% (active); with HCC-2998 colon it was -84.5% (active); in the test on KM12 colon, -89.9% (active).
For the compound `CCCN1CCN(c2ccc3nc(-c4ccc5nc(-c6cc(OC)ccc6OC)[nH]c5c4)[nH]c3c2)CC1`, the growth in the test with RPMI-8226 leukemia is -17% (active); in the test with OVCAR-8 ovarian, 106%; with OVCAR-5 ovarian, 113%; with OVCAR-4 ovarian, 81.1%; with OVCAR-3 ovarian it was 122%; in the test on HS 578T breast it was 111%. Moreover, the growth is 111% in the test with NCI/ADR-RES ovarian; 98.8% in the test on T-47D breast; 96.3% in the test with BT-549 breast; 106% in the test with MDA-MB-435 melanoma; -70.2% (active) in the test on SW-620 colon; -63.3% (active) with MCF7 breast. Also, the growth in the test with HCT-116 colon is -57.3% (active); with HCC-2998 colon, 113%; in the test with KM12 colon, 32.3%.
Take `COc1cccc2c(=O)c3c(sc12)c(NCCCNCCO)nc1ccccc13`: the growth with RPMI-8226 leukemia was 29.1%; in the test with OVCAR-8 ovarian, 49.8%; in the test on OVCAR-5 ovarian, 77.8%; in the test with OVCAR-4 ovarian, 42.4%; in the test on HS 578T breast, 35.9%; in the test with NCI/ADR-RES ovarian, 60.6%. The growth was 72.1% in the test on T-47D breast; 84.8% in the test with BT-549 breast; 15% in the test on MDA-MB-435 melanoma; -73.9% (active) in the test with SW-620 colon; -13.6% (active) with MCF7 breast; 31.5% in the test with HCT-116 colon. The values for the growth in the test with HCC-2998 colon and in the test with KM12 colon were 37.9% and 31.3%, respectively.
As to `FC(F)(F)c1cccc(CNC2CCN(CCc3ccccc3)CC2)c1`, the growth in the test with RPMI-8226 leukemia was -10.3% (active); in the test on OVCAR-8 ovarian, 79.5%; with OVCAR-5 ovarian, 84.6%; with SK-OV-3 ovarian, 81.2%; with IGROV1 ovarian, 61.9%; in the test on OVCAR-3 ovarian, 64.7%. In addition, the growth in the test with HS 578T breast was 88.1%; in the test with NCI/ADR-RES ovarian it was 65.2%; with T-47D breast, 86.7%; in the test on BT-549 breast, 96.4%; in the test with MDA-MB-435 melanoma, 43.6%; in the test on SW-620 colon it was 63%. The growth was 74.9% in the test on MCF7 breast, 31.3% with HCT-116 colon, 19.5% in the test with HCC-2998 colon and 70.2% in the test with KM12 colon.
